Screening data deposited in PubChem BioAssay by National Center for Advancing Translational Sciences (NCATS).
A selection: hits, their analogues and other compounds. The true share with any hit is near 19%.
Shiga inhibitor = A qHTS for Small Molecule Inhibitors of Shiga Toxin; Vero cells, Shiga toxin protein synthesis inhibition reporter; inhibition, % at 38.7 µM; 9.2% of 290,000 active; in the data active = inhibition mostly above about 28%, no sharp cut-off; inactive = mostly below about 43%; note: 0% is about no effect
Pf growth 96h = Primary qHTS for delayed death inhibitors of the malarial parasite plastid, 96 hour incubation. P. falciparum luciferase reporter growth, 96 h. Potency, µM (top dose mostly 28.7 µM), without a hit: at the highest dose activity change, negative = inhibition, most hits filed as inhibitors. 6.9% of 320,000 active; note: potency is the fitted concentration of half-maximal effect; % is set by controls: 0 for no effect and ±100 for the full control effect
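Two-generation exposure (96 h) targets delayed-death phenotype. Reporter parasites carrying integrated firefly luciferase, in red cells at 2% hematocrit and 0.05% parasitemia final, kept at 37 C, 5% CO2; luminescence loss indicates inhibition.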
LASV entry inh = qHTS for Inhibitors of binding or entry into cells for Lassa Virus; Potency, µM (titrated, usually from 37.9 µM), without a hit: at the top dose activity change, negative = inhibition, hits mostly inhibitors; 1.2% of 300,000 active; Lassa virus pseudotype entry inhibition, cell reporter; calls by dose curve; tested in HEK293 cells; note: potency is the fitted concentration of half-maximal effect; % is set by controls: 0 for no effect and ±100 for the full control effect; nearly all actives have a fitted effect of over 50% in size
CHX counter = Cycloheximide Counterscreen for Small Molecule Inhibitors of Shiga Toxin; 12% of 300,000 active; AID 2314, 2010; cell reporter, cycloheximide protein synthesis inhibition counterscreen; max response, %; in the data active = max response mostly above about 13%, no sharp cut-off; inactive = mostly below about 14%; note: read at 38.3 µM for the half of the compounds with a filed dose; 0% is about no effect
Pf growth 48h = Primary qHTS for delayed death inhibitors of the malarial parasite plastid, 48 hour incubation; P. falciparum luciferase growth in erythrocytes, 48 h; Potency, µM (series often up to 28.7 µM), inactives show top-dose activity change, negative = inhibition, actives largely listed as inhibitors; 5.9% of 310,000 active; note: potency is the fitted concentration of half-maximal effect; % is set by controls: 0 for no effect and ±100 for the full control effect
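Luciferase-expressing P. falciparum in infected erythrocytes (2% hematocrit, 0.1% parasitemia final) in RPMI 1640/0.5% Albumax were exposed to compound for 48 hours at 37 C, 5% CO2; growth read as luminescence.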
Marburg entry inh = qHTS for inhibitors of binding or entry into cells for Marburg Virus. Marburg virus pseudotyped entry inhibition, cell reporter. AID 540276, 2011. Potency, µM (titrated, usually from 37.8 µM), inactives show at the highest dose activity change, negative = inhibition, most hits filed as inhibitors. 1.8% of 300,000 active; calls by dose curve; tested in HEK293 cells; note: potency is the fitted concentration of half-maximal effect; % is set by controls: 0 for no effect and ±100 for the full control effect
Active calls of the source: *; i = inactive; ? = inconclusive; nt = no result shown; [ ] = remark or other dose. Unless noted, calls come from the whole dose curve; as a rule, active = well fitted inhibition curve with a large enough effect; inconclusive = small, poorly fitted or top-dose-only effect, or another doubt; inactive = no such curve, though single readings can be large or run the other way.

SMILES | Shiga inhibitor | Pf growth 96h | LASV entry inh | CHX counter | Pf growth 48h | Marburg entry inh
O=C(N/N=C/c1ccc(N2CCOCC2)o1)c1cccc(F)c1 | 85* | 31% | 1% | 34* | 20% | -16%
Cc1ccc(S(=O)(=O)N2CCOCC2)cc1NC(=O)CNCC1CCCCC1 | -9 | ? | -5% | -3 | 6% | -1%
CC(C)(C)c1cc(C(=O)N/N=C/c2ccc(-c3ccccc3[N+](=O)[O-])o2)n[nH]1 | 45 | 10µM* | nt | 26* | 12µM* | nt
CC1CCCCN1S(=O)(=O)c1ccc(NC(=O)c2cccc(-n3cnnn3)c2)cc1 (stereo not given) | 28 | ? | -9% | 10 | 9.3µM* | 1%
CCOC(=O)c1ccc(N2C(=O)c3n[nH]c(-c4cccs4)c3C2c2ccc(OCC)cc2)cc1 (stereo not given) | nt | nt | ? | nt | nt | 13µM*
COc1ccccc1NC(=S)NC(=O)CCCOc1ccc(Cl)cc1Cl | -6 | 17% | -13% | -5 | nt | ?
Cn1ncc2c(Nc3cccc(Cl)c3)nc(Nc3cccc(Cl)c3)nc21 | -1 | 2.9µM* | -25%[46.1 µM] | -2 | 1.7µM* | ?
CCN1C(=O)C(CC(=O)Nc2ccc(OC)cc2)N(CCc2ccc(F)cc2)C1=S (stereo not given) | -13 | 28% | ? | 1 | ? | ?
Clc1ccc(-c2nc(-c3ccccn3)no2)cc1Cl | 77* | 492% | ? | 66* | -5% | 2.9µM*
CCOC(=O)C1CCCC(NS(=O)(=O)c2ccc(NC(C)=O)cc2)C1 (stereo not given) | -12 | nt | ? | 0 | -19% | 2%
COc1ccc(CCNC(=O)CCCOc2cccc(C)c2C)cc1OC | -3 | ? | nt | -1 | ? | nt
CC1=C(C(=O)Nc2nc3ccccc3s2)C(c2ccco2)C(C#N)=C(SCC(=O)NC2CCCCC2)N1 (stereo not given) | 17 | ? | -6% | -4 | ? | ?
CCOc1cc(-c2ccc(N)c(OCC)c2)ccc1N | 4 | ? | 7% | -1 | -9% | -10%
COCCCn1c(=S)[nH]c2sc3c(c2c1=O)CCCS3 | 91* | 104% | 14% | 40* | 105% | ?
O=c1[nH]ncc(NCCCO)c1Cl | -2 | 11% | -7% | -2 | 19% | 5%
COc1ccc(NC(=O)Nc2ccc(F)cc2)c(C)c1 | 50 | 21% | nt | 19 | 0% | nt
CC1=NN(c2nc(-c3ccc(Cl)cc3)cs2)C(=O)C1 | -18 | 115% | -2% | 15* | 3% | 21%
Cc1ccc(CSCC(=O)Nc2ccc(N3CCOCC3)cc2N2CCOCC2)cc1 | nt | ? | -10% | nt | 5.2µM* | ?
CCCCCCn1c(O)c(C=NC2CCCCC2N)c(=O)[nH]c1=O (stereo not given) | -6 | 6.6µM* | ? | 0 | 8% | -28%
Cn1nnc(NC(=O)/C=C/c2ccco2)n1 | 10 | 30% | -12% | 14 | 33% | -20%[14.2 µM]
CCCCn1c(SCC(=O)NCc2ccccc2)nc2ccc(N3CCOCC3)cc2c1=O | -1 | 29% | -9% | -2 | 12µM* | ?
Cc1sc2nc(CSCC(=O)Nc3ccc(N4CCOCC4)cc3)[nH]c(=O)c2c1C | 13 | ? | nt | 1 | ? | nt
CCn1c(=O)c([N+](=O)[O-])c(NCCc2ccc(OC)c(OC)c2)c2ccccc21 | -4 | 21% | ? | -2 | ? | ?
CCC1CCCCN1C(=O)c1ccc(OC)c(OC2CCN(C(C)C)CC2)c1 (stereo not given) | -7 | 12% | 19%[46.1 µM] | -2 | ? | -18%[46.1 µM]
Cc1ccc(C(=O)Nc2ccccc2-c2ccccc2)o1 | 18 | nt | 13% | 5 | -2% | -5%
SMILES | Shiga inhibitor | Pf growth 96h | LASV entry inh | CHX counter | Pf growth 48h | Marburg entry inh
Cc1nc(-c2ccccn2)nc(N2CCOCC2)c1Cl | -6 | 2.3µM* | ? | 7 | ? | 4%[46.1 µM]
CCOC(=O)C1CCN(C(=O)c2oc3ccc(S(=O)(=O)N4CC(C)CC(C)C4)cc3c2C)CC1 (stereo not given) | -2 | 31% | -25% | 1 | 2.3µM* | ?
COc1ccccc1NC(=O)CSC(N)=O | -9 | -13% | -14% | -2 | nt | 0%
Cn1c(S(=O)(=O)Cc2ccc(Cl)cc2)nc2ccccc21 | 23 | 2% | nt | 10 | ? | nt
Cc1nonc1NC(=O)N1CCCC1 | -10 | 48% | ? | -1 | 19% | 5%
C=CCN(c1cccc(C(F)(F)F)c1)S(=O)(=O)c1cccc(C(=O)OCC(=O)NC)c1 | -1 | 12µM* | 11%[46.1 µM] | -4 | ? | -5%[46.1 µM]
COc1ccc(CCNC(=O)C(=O)c2c(C)n(C)c3ccccc23)cc1OC | -5 | -28% | nt | -8 | 7% | nt
O=c1c(-c2ccc(Br)cc2)coc2c(CN3CCOCC3)c(O)ccc12 | 35* | ? | 24% | 22* | 2.6µM* | 23%
Cc1cccc(Nc2nnc(SC3CCOC3=O)s2)c1C (stereo not given) | 27 | 16% | -5%[46.1 µM] | 9 | 16% | ?
O=C(O)c1cccc(-c2ccc(/C=N/NC(=O)c3cccnc3)o2)c1 | 171* | 16% | 7% | 83* | 32% | ?
CS(=O)(=O)N1CCN(c2ccccc2NC(=O)Cc2ccccc2)CC1 | 35 | -12% | -8% | 10 | -8% | -20%
O=C(COC(=O)c1cccs1)c1ccccc1 | 78* | 35% | ? | 42* | 67% | -4%
COc1ccc(C(=O)OCC(=O)NC2CCCC2)c(OC)c1 | 31 | 54% | nt | 17* | 42% | nt
COc1ccc(N(CN2C(=O)c3ccccc3C2=O)C(=O)COc2ccc(Cl)cc2Cl)cc1 | -2 | 15% | -7% | 0 | 7% | -28%
Nc1cc(=O)[nH]c(SCCOc2ccccc2)n1 | 51 | ? | 6% | 11 | 45% | -3%[46.1 µM]
Cc1cc(C)nc(SCc2cn3ccccc3n2)n1 | 27 | -4% | nt | 22* | 21% | nt
Fc1ccc(-c2c[nH]c(=S)n2Cc2ccccc2)cc1 | -3 | ? | nt | -3 | 10µM* | nt
CC(C)(C)c1ccc(OC(=O)CN2C(=O)C3C4CCC(C4)C3C2=O)cc1 (stereo not given) | 18 | -30% | 2% | 2 | 33% | -2%
Cc1ccc(C(=O)O)cc1NC(=O)c1ccc2c(c1)C(=O)N(c1ccc([N+](=O)[O-])cc1)C2=O | 34 | ? | 3%[46.1 µM] | -2 | 44% | 14%[46.1 µM]
COc1ccc2c(C(=O)CN3CCSCC3)c[nH]c2c1 | 40* | 16% | 17% | 32* | -16% | ?
COc1cccc(OCCCCSc2ncccn2)c1 | 63 | ? | 15% | 26 | 42% | ?
CCOC(=O)C1=C(C)NC2=C(C(=O)CC(C)(C)C2)C1c1ccc2c(c1)CCCN2C (stereo not given) | -10 | 9% | 13% | -2 | 13µM* | -20%
O=C(N/N=C/c1cccnc1)c1ccc(Cl)c(Cl)c1 | nt | nt | 5% | nt | nt | ?
